# Test results reported in the supplement of paper PMC7411054.
# Counter-ions that a name gives are not always drawn.
# Tests used:
# Settings in all cases: treatment time: 24 h
# HepG2-GM130-SQSTM1 [1] = assay: lowest phenotypically active concentration; higher = less potent
# How it was run: (§1)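 The reporter lines, fifteen in total and built by gene editing in A549, HepG2 and WPMY1 cells, used BFP for segmentation alongside GFP and RFP/FusionRed markers. Each was treated at 0.3, 1, 3 or 9 µM for 24 h in four wells and then imaged live, with live-cell features normalised to solvent control wells. Deviation meant ≥3 of 4 wells beyond the 95th percentile of control Euclidean distances; reproducibility meant a median replicate Pearson correlation above the 95th percentile of non-replicates. Only conditions meeting both were scored as phenotypically active.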
# HepG2-TUBA1B-RELA [2] = assay: as above
# How it was run: as §1
# A549-ACTB-RAB5A = assay: phenotypically active (imaging signature differs from DMSO and reproducible) at any of 0.3-9 uM (binary (1 = active, 0 = inactive)); higher = active
# How it was run: as §1
# A549-CANX-COX4 = assay: as above
# How it was run: as §1
# A549-GM130-SQSTM1 = assay: as above
# How it was run: as §1
# A549-TP53BP1-CLTA = assay: as above
# How it was run: as §1
# A549-TUBA1B-RELA = assay: as above
# How it was run: as §1
# HepG2-ACTB-RAB5A = assay: as above
# How it was run: as §1
# HepG2-CANX-COX4 [3] = assay: as above
# How it was run: as §1
# HepG2-GM130-SQSTM1 [4] = assay: as above
# How it was run: as §1
# HepG2-TP53BP1-CLTA = assay: as above
# How it was run: as §1
# HepG2-TUBA1B-RELA [5] = assay: as above
# How it was run: as §1
# WPMY1-ACTB-RAB5A [6] = assay: as above
# How it was run: as §1
# WPMY1-CANX-COX4 = assay: as above
# How it was run: as §1
# WPMY1-GM130-SQSTM1 [7] = assay: as above
# How it was run: as §1
# WPMY1-TP53BP1-CLTA = assay: as above
# How it was run: as §1
# WPMY1-TUBA1B-RELA = assay: as above
# How it was run: as §1
# HepG2-CANX-COX4 [8] = assay: lowest phenotypically active concentration; higher = less potent
# How it was run: as §1
# WPMY1-ACTB-RAB5A [9] = assay: as above
# How it was run: as §1
# WPMY1-GM130-SQSTM1 [10] = assay: as above
# How it was run: as §1
Compound,lowest phenotypically active concentration (HepG2-GM130-SQSTM1 [1]) [µM],lowest phenotypically active concentration (HepG2-TUBA1B-RELA [2]) [µM],phenotypically active (A549-ACTB-RAB5A),phenotypically active (A549-CANX-COX4),phenotypically active (A549-GM130-SQSTM1),phenotypically active (A549-TP53BP1-CLTA),phenotypically active (A549-TUBA1B-RELA),phenotypically active (HepG2-ACTB-RAB5A),phenotypically active (HepG2-CANX-COX4 [3]),phenotypically active (HepG2-GM130-SQSTM1 [4]),phenotypically active (HepG2-TP53BP1-CLTA),phenotypically active (HepG2-TUBA1B-RELA [5]),phenotypically active (WPMY1-ACTB-RAB5A [6]),phenotypically active (WPMY1-CANX-COX4),phenotypically active (WPMY1-GM130-SQSTM1 [7]),phenotypically active (WPMY1-TP53BP1-CLTA),phenotypically active (WPMY1-TUBA1B-RELA),lowest phenotypically active concentration (HepG2-CANX-COX4 [8]) [µM],lowest phenotypically active concentration (WPMY1-ACTB-RAB5A [9]) [µM],lowest phenotypically active concentration (WPMY1-GM130-SQSTM1 [10]) [µM]
O=C(O)[C@H]1CCCC[C@H]1C(=O)N1CCc2ccccc2[C@H]1CN1C(=O)c2ccccc2C1=O,9,9,0 (inactive),0 (inactive),0 (inactive),0 (inactive),0 (inactive),1 (active),0 (inactive),1 (active),0 (inactive),1 (active),0 (inactive),0 (inactive),0 (inactive),0 (inactive),0 (inactive),–,–,–
CCCc1cc2c(N3CCN(C4=NCC(C)(C)S4)CC3)ncnc2s1 [MI 2 dihydrochloride],9,–,0 (inactive),0 (inactive),1 (active),0 (inactive),0 (inactive),1 (active),1 (active),1 (active),1 (active),0 (inactive),1 (active),0 (inactive),1 (active),0 (inactive),0 (inactive),9,3,9
NS(=O)(=O)c1cc2c(cc1C(F)(F)F)NC(Cc1ccccc1)NS2(=O)=O (stereo unspecified) [bendroflumethiazide],–,–,0 (inactive),0 (inactive),0 (inactive),0 (inactive),0 (inactive),0 (inactive),1 (active),0 (inactive),0 (inactive),0 (inactive),0 (inactive),0 (inactive),0 (inactive),0 (inactive),0 (inactive),3,–,–
COc1ccc(CC2c3cc(OC)c(OC)cc3CC[N+]2(C)CCC(=O)OCCCCCOC(=O)CC[N+]2(C)CCc3cc(OC)c(OC)cc3C2Cc2ccc(OC)c(OC)c2)cc1OC (stereo unspecified) [Atracurium besilate],3,–,0 (inactive),0 (inactive),0 (inactive),0 (inactive),0 (inactive),0 (inactive),1 (active),1 (active),0 (inactive),0 (inactive),1 (active),0 (inactive),1 (active),0 (inactive),0 (inactive),9,3,9
Nc1nnc(Sc2ncc([N+](=O)[O-])s2)s1,–,–,0 (inactive),0 (inactive),0 (inactive),0 (inactive),1 (active),0 (inactive),0 (inactive),0 (inactive),0 (inactive),0 (inactive),0 (inactive),0 (inactive),0 (inactive),0 (inactive),0 (inactive),–,–,–
S=c1[nH]cnc2nc[nH]c12 [mercaptopurine],–,9,0 (inactive),0 (inactive),0 (inactive),0 (inactive),0 (inactive),1 (active),1 (active),0 (inactive),0 (inactive),1 (active),0 (inactive),1 (active),1 (active),0 (inactive),1 (active),9,–,9
Cc1cc(C)c(C)c(S(=O)(=O)Nc2ccc(N3CC[C@H](C(=O)O)C3)c3ccccc23)c1C,9,–,0 (inactive),0 (inactive),1 (active),0 (inactive),0 (inactive),0 (inactive),0 (inactive),1 (active),0 (inactive),0 (inactive),0 (inactive),0 (inactive),1 (active),0 (inactive),0 (inactive),–,–,1
COCCCOc1ccnc(CS(=O)c2nc3ccccc3[nH]2)c1C (stereo unspecified) [rabeprazole],–,9,0 (inactive),0 (inactive),0 (inactive),0 (inactive),0 (inactive),1 (active),0 (inactive),0 (inactive),0 (inactive),1 (active),0 (inactive),0 (inactive),0 (inactive),0 (inactive),0 (inactive),–,–,–
COc1cc(-c2cn(C)c(=O)c3cnccc23)c(OC)cc1CN(C)C,9,9,0 (inactive),0 (inactive),0 (inactive),1 (active),0 (inactive),1 (active),0 (inactive),1 (active),0 (inactive),1 (active),0 (inactive),0 (inactive),0 (inactive),0 (inactive),1 (active),–,–,–
CC(C)NCC(O)COc1ccc(CC(N)=O)cc1 (stereo unspecified) [atenolol-()],–,–,0 (inactive),0 (inactive),1 (active),0 (inactive),0 (inactive),0 (inactive),0 (inactive),0 (inactive),0 (inactive),0 (inactive),0 (inactive),0 (inactive),1 (active),1 (active),0 (inactive),–,–,9
O=C(Nc1ccccc1)N1CCN(c2nc(-c3ccccc3)ns2)CC1,–,9,0 (inactive),0 (inactive),0 (inactive),0 (inactive),0 (inactive),0 (inactive),1 (active),0 (inactive),1 (active),1 (active),0 (inactive),0 (inactive),1 (active),0 (inactive),0 (inactive),9,–,9
CCCCCCCCCCCCC/C=C/[C@H](O)[C@H](N)CO [D-erythro-Sphingosine (synthetic)],–,–,0 (inactive),0 (inactive),1 (active),0 (inactive),0 (inactive),0 (inactive),0 (inactive),0 (inactive),0 (inactive),0 (inactive),0 (inactive),0 (inactive),1 (active),0 (inactive),0 (inactive),–,–,9
Cc1ccc(-n2sc3ccccc3c2=O)cc1,9,–,0 (inactive),0 (inactive),0 (inactive),0 (inactive),0 (inactive),0 (inactive),1 (active),1 (active),0 (inactive),0 (inactive),1 (active),0 (inactive),1 (active),0 (inactive),0 (inactive),9,9,9
CO[C@H]1C=CO[C@@]2(C)Oc3c(C)c(O)c4c(O)c(c(/C=N/N5CCN(C)CC5)c(O)c4c3C2=O)NC(=O)C(C)=CC=C[C@H](C)[C@H](O)[C@@H](C)[C@@H](O)[C@@H](C)[C@H](OC(C)=O)[C@@H]1C [Rifampicin],–,–,0 (inactive),0 (inactive),1 (active),0 (inactive),0 (inactive),0 (inactive),1 (active),0 (inactive),0 (inactive),0 (inactive),0 (inactive),0 (inactive),0 (inactive),0 (inactive),0 (inactive),3,–,–
Nc1ncnc2c1ncn2[C@@H]1O[C@H](CO)[C@@H](O)[C@H]1O [Adenosine],–,–,0 (inactive),0 (inactive),0 (inactive),0 (inactive),0 (inactive),1 (active),0 (inactive),0 (inactive),0 (inactive),0 (inactive),0 (inactive),0 (inactive),0 (inactive),0 (inactive),0 (inactive),–,–,–
CC(C)(C)c1ccc(C(=O)Nc2cn3cc(-n4ccnc4)ccc3n2)cc1,–,–,0 (inactive),0 (inactive),0 (inactive),0 (inactive),0 (inactive),1 (active),0 (inactive),0 (inactive),0 (inactive),0 (inactive),0 (inactive),0 (inactive),0 (inactive),0 (inactive),0 (inactive),–,–,–
CCc1c(C(=O)Nc2cc(S(=O)(=O)N(CC)CC)ccc2O)[nH]c(C)c1C(C)=O,–,–,0 (inactive),0 (inactive),0 (inactive),0 (inactive),0 (inactive),1 (active),1 (active),0 (inactive),0 (inactive),0 (inactive),0 (inactive),0 (inactive),1 (active),0 (inactive),0 (inactive),9,–,9
O=C1NN(c2ccc(F)c(Cl)c2)C(=O)/C1=C\c1ccc([N+](=O)[O-])o1,–,–,0 (inactive),0 (inactive),1 (active),0 (inactive),0 (inactive),0 (inactive),0 (inactive),0 (inactive),0 (inactive),0 (inactive),0 (inactive),1 (active),1 (active),0 (inactive),0 (inactive),–,–,9
CNC(=C[N+](=O)[O-])NCCSCc1ccc(CN(C)C)o1 [ranitidine],1,–,0 (inactive),0 (inactive),0 (inactive),0 (inactive),0 (inactive),0 (inactive),0 (inactive),1 (active),0 (inactive),0 (inactive),0 (inactive),0 (inactive),0 (inactive),0 (inactive),0 (inactive),–,–,–
Nc1ncnc2c1c(COc1cccc(Cl)c1)nn2C1CCOCC1,–,–,0 (inactive),0 (inactive),0 (inactive),0 (inactive),0 (inactive),0 (inactive),0 (inactive),0 (inactive),1 (active),0 (inactive),0 (inactive),0 (inactive),0 (inactive),0 (inactive),0 (inactive),–,–,–
Cc1nc[nH]c1C1CCN(c2nc3cccc4c3n2CCC4=O)CC1,–,–,0 (inactive),0 (inactive),0 (inactive),0 (inactive),0 (inactive),0 (inactive),0 (inactive),0 (inactive),1 (active),0 (inactive),0 (inactive),0 (inactive),0 (inactive),0 (inactive),0 (inactive),–,–,–
NCCCCNS(=O)(=O)c1ccc2c(Cl)cccc2c1 [W-13 hydrochloride],–,–,0 (inactive),0 (inactive),0 (inactive),0 (inactive),0 (inactive),0 (inactive),0 (inactive),0 (inactive),0 (inactive),0 (inactive),1 (active),1 (active),1 (active),0 (inactive),1 (active),–,9,9
CC(C)C(=O)Nc1ccc([N+](=O)[O-])c(C(F)(F)F)c1 [flutamide],–,–,0 (inactive),0 (inactive),0 (inactive),0 (inactive),0 (inactive),0 (inactive),0 (inactive),0 (inactive),0 (inactive),0 (inactive),0 (inactive),0 (inactive),1 (active),0 (inactive),0 (inactive),–,–,9
